Source: PubChem BioAssay (NCI)
This is part of a sample that, as a whole, favours compounds with a hit. Of some 83,000 tested, about 20% had one in any assay.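 Interpretation: 100, growth as untreated; towards 0, rising growth inhibition; 0, no net growth; 0 to -100, cell death. Compounds scoring below 10 were considered active.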 Unmarked numbers belong to inactive results. Activity calls are given as the source filed them.

What was measured:
Assay in all cases: NCI-60 one-dose screen, 48 h (100 = growth as untreated, 0 = no growth, -100 = all killed)
Details in all cases: 10 µM unless noted
[1] = test system: T-47D breast
[2] = test system: BT-549 breast
[3] = test system: MDA-MB-435 melanoma
[4] = test system: SW-620 colon
[5] = test system: MCF7 breast
[6] = test system: HCT-116 colon
[7] = test system: HCC-2998 colon
[8] = test system: KM12 colon

SMILES | growth [1] | growth [2] | growth [3] | growth [4] | growth [5] | growth [6] | growth [7] | growth [8]
Clc1ccc(-c2c3ccc(=[N+]4CCCCC4)cc-3oc3cc(N4CCCCC4)ccc23)cc1 | -75.3% (active) | -93.5% (active) | -59.9% (active) | -83.8% (active) | -73.9% (active) | -97.3% (active) | -95.6% (active) | -86.9% (active)
COc1cccc(-c2nn(-c3ccccc3)cc2-c2ccnc(NCCCNC(=O)c3cccc(C(F)(F)F)c3)c2)c1 | -19.6% (active) | 1.62% (active) | 24.6% | 33.2% | 18.1% | 10.6% | 21.7% | 23%
O=C1/C(=C2/C=Nc3ccccc32)N(O)c2ccccc21 | 19.5% | 78.1% | -95.3% (active) | 75.4% | 40.3% | 49.8% | 113% | 73.1%
Cc1ccc(S(=O)(=O)Oc2cc(OS(=O)(=O)c3ccc(C)cc3)cc(OS(=O)(=O)c3ccc(C)cc3)c2)cc1 | 97.8% | 118% | 96.2% | 92.2% | 104% | 103% | 139% | 123%
NC(N)=Nc1nc2ccccc2n2c1nc1ccccc12 | 40.7% | 83% | 33.3% | 24.9% | 8.98% (active) | 18.2% | 46.3% | 33.6%
O=C(c1ccccc1)N1N=C(c2ccccc2)CC1c1nnc2n(Cc3ccccc3)c(=O)c3c4c(sc3n12)CCCC4 (stereo not drawn) | 122% | 115% | 97.9% | 105% | 96.4% | 95.1% | 125% | 82.4%
O=C1/C(=C/c2ccc(Br)cc2)C=C(c2ccccc2)N1CCc1ccccc1 | 50.5% | 74.5% | 63.2% | 70.2% | 55.2% | 22.7% | 70.1% | 87.9%
O=c1ssc(Cl)c1-c1ccccc1 | 95.7% | 114% | 98.4% | 95.2% | 89.3% | 93.5% | 104% | 113%
COc1cc(CCC[P+](c2ccccc2)(c2ccccc2)c2ccccc2)cc2c1OCO2 | 11.5% | 23.3% | 3.36% (active) | 37.6% | 18.2% | 22.8% | 24.3% | 10.7%
CCN(CC)CCN1CC(O)=C(c2nc(-c3ccc(Cl)cc3)cs2)C1=N | 17.2% | 49.9% | -62.4% (active) | -56.2% (active) | 10.1% | 1.48% (active) | -70.7% (active) | 33.7%
N#Cc1c(N)nn(C(=O)c2ccc(NC(=O)c3ccccn3)cc2)c1-c1ccc(Cl)cc1 | -16.7% (active) | 15.5% | 33.9% | 13.9% | 36.4% | 12.4% | 14.9% | -26.3% (active)
c1ccc2c(c1)nc(CN1CCOCC1)n1cc(N3CCCC3)nc21 | 95.6% | 100% | 106% | 99.7% | 96.5% | 93.5% | 99.8% | 99.1%
N=C1C(c2nc(-c3ccc(Br)cc3)cs2)=C(O)CN1CC1CCCO1 (stereo not drawn) | 95.7% | 106% | 88.8% | 60% | 78.4% | 25.7% | 95.1% | 86.6%
O=C(N=c1oc2ccccc2cc1-c1cc2ccccc2[nH]1)c1ccc(Cl)cc1 | 47.5% | 76% | 96.4% | 25.1% | 30.4% | 20% | 81.9% | 29.1%
C=C1C(=O)O[C@H]2[C@H]1CC/C(CNC(=O)/C=C/c1ccc(Cl)cc1Cl)=C\CC[C@@]1(C)O[C@@H]21 | -61.2% (active) | -53.1% (active) | 4.95% (active) | -51.6% (active) | -59.9% (active) | -73.9% (active) | -93.3% (active) | 20%
COC(=O)c1c2c(c[n+]([O-])c1C)C(=O)C=CC2=O | -11.9% (active) | 71.4% | -81.8% (active) | 0.106% (active) | -62% (active) | -9.77% (active) | 88.1% | 98.7%

SMILES | growth [1] | growth [2] | growth [3] | growth [4] | growth [5] | growth [6] | growth [7] | growth [8]
C[C@@]1(CCC#N)[C@H]2CC[C@@H]3[C@H]4[C@H](C(=O)/C=C/c5cccnc5)CC[C@]4(C#N)CC[C@@]3(C)[C@]2(C)CC[C@H]1C(=O)/C=C/c1cccnc1 | 65.2% | 80.7% | 34% | 37.2% | 39.4% | 20% | 105% | 36%
COC(=O)[C@H](CSC)N(C)C(=O)[C@@H]1CSSC[C@@H](NC(=O)c2nc3ccccc3cc2O)C(=O)NCC(=O)N1C | 33.8% | 111% | 70% | 74.2% | 79.4% | 71.7% | 98.8% | 50.6%
C=CCNc1nc(NN2C(=O)c3cccc4cccc(c34)C2=O)nc(-n2cnc3ccccc32)n1 | 54.8% | 82.5% | 97.5% | 90.6% | 55.1% | 79.8% | 91.8% | 18.6%
CN(C)c1ccc(-c2ccc3[nH]c(=O)nc(-c4ccccc4)c3c2)cn1 | 61% | 41.9% | -11.9% (active) | 24.5% | 25.9% | 16.4% | 66.3% | 19.8%
c1ccc(-c2nc([P+](c3ccccc3)(c3ccccc3)c3ccccc3)c(N3CCOCC3)o2)cc1 | -3.03% (active) | -5.41% (active) | -1.04% (active) | 14.4% | 2.94% (active) | 2.08% (active) | 26.5% | -1.22% (active)
C=C(C)[C@@H]1CC=C2c3sc(-c4ccc(C)cc4)nc3C[C@@H](C)[C@]2(C)C1 | 95.4% | 109% | 101% | 103% | 96.9% | 105% | 115% | 101%
CCOC(=O)/C=C/c1cc2cc(-c3csc4ccccc34)ccc2[nH]1 | 55% | 69.6% | -10.4% (active) | 46.4% | 34.6% | 60.1% | 33.4% | 23.2%
CCOP(=O)(OCC)C1CP(=O)(c2ccccc2)CC(C)=C1Cl (stereo not drawn) | 102% | 129% | 110% | 105% | 102% | 91.5% | 102% | 109%
CCOC(=O)c1c2c(n3ccc(NC(=O)OC(C)(C)C)cc13)C(=O)c1ncccc1C2=O | 5.16% (active) | -36.7% (active) | -62.2% (active) | -74.9% (active) | -72.2% (active) | -65.8% (active) | -59.4% (active) | -46.4% (active)
COc1ccc(OC)c(-c2c(C#N)c(-c3ccc(Cl)cc3)nc3c2c(-c2ccccc2)nn3-c2ccccc2)c1 | 90.3% | 101% | 103% | 98.6% | 90.7% | 93.8% | 108% | 99.2%
O=C(CCCCCCN1CC(=O)N2[C@@H](c3ccccc3Cl)c3[nH]c4ccccc4c3C[C@H]2C1=O)NO | 28.3% | 76.8% | 59.3% | 49.1% | 44% | 34.2% | 69.6% | 74.8%
Cc1occc1-c1n[nH]c(=S)n1N1C(=O)CSC1=S | 104% | 108% | 99.5% | 94.8% | 94.4% | 105% | 112% | 99%
Cc1cc(/C=C\c2ccc3ccccc3[n+]2C)c(O)c2ncccc12 | 18% | -19.4% (active) | 6.21% (active) | 15.1% | 5.19% (active) | -8.95% (active) | -3.25% (active) | 13.7%
CCc1c2c(nc3ccc(OC(=O)OCc4ccc(B5OC(C)(C)C(C)(C)O5)cc4)cc13)-c1cc3c(c(=O)n1C2)COC(=O)[C@]3(O)CC | 7.4% (active) | 13.2% | -28.3% (active) | 5.3% (active) | 2.63% (active) | 14.5% | 2.03% (active) | 0.859% (active)
CNc1ccc(NC)c2c1C(=O)c1ccccc1C2=O | 37.3% | 75.7% | 110% | 92.4% | 16% | 78% | 72.3% | 64.4%
